Values joined by “and” are separate entries in the source; they are usually repeats but may differ in a detail not shown here. Equal values may be shown once. Results filed as inconclusive are left out. Where a call stands in place of a potency, no number is given. The source holds several records for some structures; these can differ, active in one and inactive in another. Active and inactive are the calls of the source. Calls follow the shape of the dose curve; as a rule, active = well fitted curve in the direction sought with a large enough effect in the repeat runs; inconclusive = weak or mixed curves; inactive = no such curve, though single readings can be large; an effect the other way counts as inactive or inconclusive.
Assay: qHTS assay for identifying genotoxic compounds that show differential cytotoxicity against isogenic chicken DT40 cell lines with known DNA damage response pathways - wild type cell line (AID 743012); also: nearly all actives have a fitted effect of over 60% in size
Settings: DT40 wild type chicken cells viability, CellTiter-Glo, 40 h; series mostly up to 68.4 µM
In short: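 First, wild type DT40 cells were plated at 300 per well and equilibrated about 0.5 h at 37 C/5% CO2. Next, compounds in DMSO were added and exposure lasted 40 h. Finally, CellTiter-Glo was added for 30 min at room temperature and luminescence recorded.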
Potency is read from the fitted curve at half-maximal effect.

With COc1ccc2cc(S(=O)(=O)N[C@H](CC(=O)N[C@H](Cc3ccc(CN4[C@H](C)CCC[C@@H]4C)cc3)C(=O)N(C)C(C)C)c3ccc4c(c3)OCO4)ccc2c1 as the molecule, how does the Potency read?
The Potency was 7.28 µM (active).

With Cc1cc(=O)oc2cc(O)ccc12 as the molecule, how does the Potency read?
The Potency was “inactive”.

For O=C1OC2(c3ccccc31)c1cc(Br)c(O)c(Br)c1Oc1c2cc(Br)c(O)c1Br, which Potency is on record?
The Potency was “inactive”.

Which Potency does the source give for CN(C)CCOC(C)(c1ccccc1)c1ccccn1 (stereo not drawn) here?
The Potency was “inactive”.

Which Potency does the source give for O=C(Nc1ncc([N+](=O)[O-])s1)c1cccs1 here?
The Potency was 23.7 µM (active).

With CN1CCC[C@H]1c1cccnc1 as the molecule, how does the Potency read?
Its Potency is “inactive”.

With CC(=O)C(=O)O as the molecule, how does the Potency read?
The Potency was “inactive”.

For CC(=O)CCC(=O)O, which Potency is on record?
The Potency was “inactive”.

With O=C(O)CC(O)C(=O)O (stereo not drawn) as the molecule, how does the Potency read?
The Potency was “inactive”.

For C=C(C)C(=O)OCC(C)O (stereo not drawn), which Potency is on record?
Its Potency is “inactive”.

For Cc1c(C(=O)O)c(O)cc2c1C(=O)c1c(O)c([C@@H]3O[C@H](CO)[C@@H](O)[C@H](O)[C@H]3O)c(O)c(O)c1C2=O, which Potency is on record?
Its Potency is “inactive”.

Which Potency does the source give for Cc1cc(C)nc(NS(=O)(=O)c2ccc(N)cc2)n1 here?
Its Potency is “inactive”.

Which Potency does the source give for CCCCCCCCCCCC[N+](C)(C)Cc1ccccc1 here?
The Potency was 422 nM (active) and 151 nM (active) and 1.05 µM (active).

With CCN(Cc1c(F)cccc1Cl)c1c([N+](=O)[O-])cc(C(F)(F)F)cc1[N+](=O)[O-] as the molecule, how does the Potency read?
The Potency was 30.6 µM (active).

For NC(=O)c1cccnc1, which Potency is on record?
The Potency was “inactive”.

Which Potency does the source give for COc1ccc(OC(F)(F)F)cc1CN[C@H]1CCCN[C@H]1c1ccccc1 here?
The Potency was 15.4 µM (active).

With O=S1(=O)OC(c2ccc(O)cc2)(c2ccc(O)cc2)c2ccccc21 as the molecule, how does the Potency read?
Its Potency is “inactive”.

For CCc1nc(N)nc(N)c1-c1ccc(Cl)cc1, which Potency is on record?
The Potency was 596 nM (active) and 139 nM (active) and 273 nM (active).

With CN(N=O)C(=O)N[C@@H]1[C@@H](O)[C@H](O)[C@@H](CO)O[C@@H]1O as the molecule, how does the Potency read?
Its Potency is “inactive”.

With NC1CCCCC1 as the molecule, how does the Potency read?
The Potency was “inactive”.

Which Potency does the source give for NS(=O)(=O)O here?
Its Potency is “inactive”.

For C=CCc1ccc(O)c(OC)c1, which Potency is on record?
The Potency was “inactive”.

Which Potency does the source give for CC(C)NCC(O)c1ccc(O)c(O)c1 (stereo not drawn) here?
Its Potency is “inactive and 61.1 µM (active)”.

Assay: qHTS assay for identifying genotoxic compounds that show differential cytotoxicity against isogenic chicken DT40 cell lines with known DNA damage response pathways - Rev3 mutant cell line (AID 743014); also: nearly all actives have a fitted effect of over 55% in size
Settings: chicken DT40 Rev3-/- viability, CellTiter-Glo, 40 h; series mostly up to 68.4 µM

For COc1ccc2cc(S(=O)(=O)N[C@H](CC(=O)N[C@H](Cc3ccc(CN4[C@H](C)CCC[C@@H]4C)cc3)C(=O)N(C)C(C)C)c3ccc4c(c3)OCO4)ccc2c1, which Potency is on record?
Its Potency is 9.17 µM (active).

Which Potency does the source give for Cc1cc(=O)oc2cc(O)ccc12 here?
Its Potency is “inactive”.

Which Potency does the source give for CN(C)CCOC(C)(c1ccccc1)c1ccccn1 (stereo not drawn) here?
The Potency was “inactive”.

With O=C(Nc1ncc([N+](=O)[O-])s1)c1cccs1 as the molecule, how does the Potency read?
The Potency was 29.8 µM (active).

With CN1CCC[C@H]1c1cccnc1 as the molecule, how does the Potency read?
The Potency was “inactive”.

For CC(=O)C(=O)O, which Potency is on record?
Its Potency is “inactive”.

For CC(=O)CCC(=O)O, which Potency is on record?
Its Potency is “inactive”.

Which Potency does the source give for O=C(O)CC(O)C(=O)O (stereo not drawn) here?
The Potency was “inactive”.

Which Potency does the source give for C=C(C)C(=O)OCC(C)O (stereo not drawn) here?
The Potency was “inactive”.

With Cc1c(C(=O)O)c(O)cc2c1C(=O)c1c(O)c([C@@H]3O[C@H](CO)[C@@H](O)[C@H](O)[C@H]3O)c(O)c(O)c1C2=O as the molecule, how does the Potency read?
Its Potency is “inactive and 59.6 µM (active) and 54.5 µM (active)”.

For Cc1cc(C)nc(NS(=O)(=O)c2ccc(N)cc2)n1, which Potency is on record?
Its Potency is “inactive”.

Which Potency does the source give for CCCCCCCCCCCC[N+](C)(C)Cc1ccccc1 here?
Its Potency is 298 nM (active) and 67.3 nM (active) and 1.05 µM (active).

Which Potency does the source give for CCN(Cc1c(F)cccc1Cl)c1c([N+](=O)[O-])cc(C(F)(F)F)cc1[N+](=O)[O-] here?
The Potency was 27.3 µM (active).

For NC(=O)c1cccnc1, which Potency is on record?
Its Potency is “inactive”.

Which Potency does the source give for COc1ccc(OC(F)(F)F)cc1CN[C@H]1CCCN[C@H]1c1ccccc1 here?
Its Potency is 30.6 µM (active).

With O=S1(=O)OC(c2ccc(O)cc2)(c2ccc(O)cc2)c2ccccc21 as the molecule, how does the Potency read?
Its Potency is “inactive”.

With CCc1nc(N)nc(N)c1-c1ccc(Cl)cc1 as the molecule, how does the Potency read?
The Potency was 668 nM (active) and 196 nM (active) and 109 nM (active).

Which Potency does the source give for CN(N=O)C(=O)N[C@@H]1[C@@H](O)[C@H](O)[C@@H](CO)O[C@@H]1O here?
The Potency was “inactive”.

Which Potency does the source give for NC1CCCCC1 here?
The Potency was 54.8 µM (active) and inactive.

For NS(=O)(=O)O, which Potency is on record?
The Potency was “inactive”.

Which Potency does the source give for C=CCc1ccc(O)c(OC)c1 here?
The Potency was “inactive”.

For CC(C)NCC(O)c1ccc(O)c(O)c1 (stereo not drawn), which Potency is on record?
The Potency was 61.1 µM (active).

Assay: qHTS assay for identifying genotoxic compounds that show differential cytotoxicity against isogenic chicken DT40 cell lines with known DNA damage response pathways - Rad54/Ku70 mutant cell line (AID 743015); also: nearly all actives have a fitted effect of over 60% in size
Settings: DT40 Rad54/Ku70 mutant viability, CellTiter-Glo, 40 h; series mostly up to 66.8 µM

With COc1ccc2cc(S(=O)(=O)N[C@H](CC(=O)N[C@H](Cc3ccc(CN4[C@H](C)CCC[C@@H]4C)cc3)C(=O)N(C)C(C)C)c3ccc4c(c3)OCO4)ccc2c1 as the molecule, how does the Potency read?
The Potency was 5.16 µM (active).

Which Potency does the source give for Cc1cc(=O)oc2cc(O)ccc12 here?
Its Potency is “inactive”.

Which Potency does the source give for O=C1OC2(c3ccccc31)c1cc(Br)c(O)c(Br)c1Oc1c2cc(Br)c(O)c1Br here?
The Potency was “inactive”.

With CN(C)CCOC(C)(c1ccccc1)c1ccccn1 (stereo not drawn) as the molecule, how does the Potency read?
Its Potency is “inactive”.

For O=C(Nc1ncc([N+](=O)[O-])s1)c1cccs1, which Potency is on record?
The Potency was 26.6 µM (active).

Which Potency does the source give for CN1CCC[C@H]1c1cccnc1 here?
Its Potency is “inactive”.

For CC(=O)C(=O)O, which Potency is on record?
Its Potency is “inactive”.

Which Potency does the source give for CC(=O)CCC(=O)O here?
Its Potency is “inactive”.

Which Potency does the source give for Nc1ccc(O)c([N+](=O)[O-])c1 here?
Its Potency is 65.6 µM (active).

Which Potency does the source give for O=C(O)CC(O)C(=O)O (stereo not drawn) here?
The Potency was “inactive”.

With C=C(C)C(=O)OCC(C)O (stereo not drawn) as the molecule, how does the Potency read?
The Potency was “inactive”.

Which Potency does the source give for Cc1c(C(=O)O)c(O)cc2c1C(=O)c1c(O)c([C@@H]3O[C@H](CO)[C@@H](O)[C@H](O)[C@H]3O)c(O)c(O)c1C2=O here?
The Potency was 53.1 µM (active) and 48.6 µM (active).

With Cc1cc(C)nc(NS(=O)(=O)c2ccc(N)cc2)n1 as the molecule, how does the Potency read?
The Potency was “inactive”.

Which Potency does the source give for CCCCCCCCCCCC[N+](C)(C)Cc1ccccc1 here?
Its Potency is 668 nM (active) and 107 nM (active) and 1.05 µM (active).

For CCN(Cc1c(F)cccc1Cl)c1c([N+](=O)[O-])cc(C(F)(F)F)cc1[N+](=O)[O-], which Potency is on record?
Its Potency is 24.3 µM (active).

For NC(=O)c1cccnc1, which Potency is on record?
Its Potency is “inactive”.

For COc1ccc(OC(F)(F)F)cc1CN[C@H]1CCCN[C@H]1c1ccccc1, which Potency is on record?
The Potency was 27.3 µM (active).

For O=S1(=O)OC(c2ccc(O)cc2)(c2ccc(O)cc2)c2ccccc21, which Potency is on record?
The Potency was “inactive and 43.3 µM (active)”.

Which Potency does the source give for CCc1nc(N)nc(N)c1-c1ccc(Cl)cc1 here?
Its Potency is 1.5 µM (active) and 392 nM (active) and 217 nM (active).

With CN(N=O)C(=O)N[C@@H]1[C@@H](O)[C@H](O)[C@@H](CO)O[C@@H]1O as the molecule, how does the Potency read?
Its Potency is “inactive”.

For NC1CCCCC1, which Potency is on record?
The Potency was 61.5 µM (active) and inactive.

Which Potency does the source give for NS(=O)(=O)O here?
The Potency was “inactive”.

For C=CCc1ccc(O)c(OC)c1, which Potency is on record?
The Potency was “inactive”.

— PubChem BioAssay (Tox21)
